# Results reported in PubChem BioAssay (NCI).
# Compounds without any hit were thinned out: in the full panel of roughly 79,000, 15% have a hit. Values without a mark were called inactive. Activity calls are given as the source filed them. Rule as the data show it: active = growth inhibition above about 70%; inactive = the rest.
# What was measured:
# [1] = NCI Yeast Anticancer Drug Screen. Data for the wt2 strain (AID 169);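 also: 0% = growth of vehicle-treated yeast cultures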; conditions: S. cerevisiae wt2 strain growth inhibition, stronger effect = higher value
# Method in brief: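 Treated yeast vs. vehicle-treated yeast: growth inhibition determined.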
# [2] = NCI Yeast Anticancer Drug Screen. Data for the mlh1 strain (AID 171);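 also: 0% = growth of vehicle-treated control cultures of the same strain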; conditions: S. cerevisiae mlh1 strain growth inhibition, stronger effect = higher value
# Method in brief: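 A yeast strain with a defined genetic lesion serves as the test organism. Cultures receive compound or vehicle, and growth is measured.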
# [3] = NCI Yeast Anticancer Drug Screen. Data for the sgs1 strain (AID 173);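 also: 0% = growth of vehicle-only control cultures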; conditions: S. cerevisiae sgs1 mutant, stronger effect = higher value
# Method in brief: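 A genetically defined yeast mutant is incubated with the test compound, and its growth is compared to that of the same strain given vehicle.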
# [4] = NCI Yeast Anticancer Drug Screen. Data for the mlh1 rad18 strain (AID 175); conditions: S. cerevisiae mlh1 rad18 strain growth inhibition, stronger effect = higher value
# Method in brief: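 Steps: expose repair-defective yeast to compound; measure growth; express inhibition against vehicle-treated controls.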
# [5] = NCI Yeast Anticancer Drug Screen. Data for the rad18 strain (AID 177); conditions: S. cerevisiae rad18 mutant growth inhibition, stronger effect = higher value
# Method in brief: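 Measured value is growth inhibition of a yeast strain bearing a DNA repair alteration, referenced to vehicle-treated cells.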
# [6] = NCI Yeast Anticancer Drug Screen. Data for the rad52 strain (AID 147);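 also: 0% = growth of vehicle-treated control cultures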; conditions: S. cerevisiae rad52 mutant growth inhibition, stronger effect = higher value
# Method in brief: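 Here a repair-compromised yeast strain receives each compound; its growth is then quantified and normalised to vehicle-only controls.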
# [7] = NCI Yeast Anticancer Drug Screen. Data for the wt1 strain (AID 149);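 also: 0% = growth of vehicle-treated wt1 cultures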; conditions: S. cerevisiae wt1 strain (SPY 50644) growth inhibition, stronger effect = higher value
# Method in brief: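 Readout: yeast growth inhibition, normalised to vehicle controls, in the wt1 strain exposed to test compounds.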
# [8] = NCI Yeast Anticancer Drug Screen. Data for the rad50EPP+ strain (AID 151);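 also: 0% = growth of vehicle-treated control cultures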; conditions: S. cerevisiae rad50 mutant strain, stronger effect = higher value
# Method in brief: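 Read-out is yeast growth inhibition relative to vehicle; cells used were the rad50EPP+ strain.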
# [9] = NCI Yeast Anticancer Drug Screen. Data for the mgt1 strain (AID 153); conditions: S. cerevisiae mgt1 mutant growth inhibition, stronger effect = higher value
# Method in brief: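 Measured: inhibition of mgt1 yeast growth by compound, normalized to vehicle-treated cultures.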
# [10] = NCI Yeast Anticancer Drug Screen. Data for the rad50 strain (AID 155);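 also: 0% = growth of vehicle-only cultures of the same strain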; conditions: S. cerevisiae rad50 strain growth inhibition, stronger effect = higher value
# Method in brief: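 Compounds were tested on a yeast strain with an engineered DNA damage repair alteration; the reported value is growth inhibition normalised to vehicle treatment.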
# [11] = NCI Yeast Anticancer Drug Screen. Data for the mec2-1 strain (AID 157); conditions: S. cerevisiae mec2-1 strain, stronger effect = higher value
# Method in brief: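 Using mec2-1 yeast: add compound, measure growth, express inhibition versus vehicle-treated cultures.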
# [12] = NCI Yeast Anticancer Drug Screen. Data for the rad14 strain (AID 159);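 also: 0% = growth of vehicle-treated control cultures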; conditions: S. cerevisiae rad14 strain growth inhibition, stronger effect = higher value
# Method in brief: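 Compound-treated yeast with a defined DNA-repair lesion; growth inhibition normalised to vehicle-treated cultures.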
# [13] = NCI Yeast Anticancer Drug Screen. Data for the sgs1 mgt1 strain (AID 161);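 also: 0% = growth of cultures given vehicle only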; conditions: S. cerevisiae sgs1 mgt1 strain, stronger effect = higher value
# Method in brief: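 Growth of a repair-deficient yeast mutant was monitored after compound treatment and expressed as inhibition relative to vehicle-treated cultures.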
# [14] = NCI Yeast Anticancer Drug Screen. Data for the CLN2oe strain (AID 163);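 also: 0% = growth of vehicle-only control cultures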; conditions: S. cerevisiae CLN2oe strain, stronger effect = higher value
# Method in brief: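 Whole-cell yeast growth assay. A strain engineered for altered cell-cycle control received compound, and inhibition relative to vehicle-treated cultures was recorded.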
# [15] = NCI Yeast Anticancer Drug Screen. Data for the cln2 rad14 strain (AID 165);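 also: 0% = growth equal to vehicle treated cultures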; conditions: S. cerevisiae cln2 rad14 strain, stronger effect = higher value
# Method in brief: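 Yeast strain cln2 rad14, bearing defects in cell cycle control and DNA repair, serves as the test system; values reflect growth inhibition compared with vehicle.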
# [16] = NCI Yeast Anticancer Drug Screen. Data for the bub3 strain (AID 167); conditions: S. cerevisiae bub3 mutant strain, stronger effect = higher value
# Method in brief: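 Growth of a checkpoint-deficient yeast mutant is measured after compound exposure. Values represent inhibition relative to vehicle.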
# [17] = at 5.0 µM (retest, dose inferred, filed as 0.5)
# [18] = at 50.0 µM (retest, dose inferred, filed as 5.0)
compound,measurement,setting,value
CCC(C)COC(=O)Nc1cccc(Cl)c1 (stereo unspecified),growth inhibition,[1]; at 1.2 µM,-2%
same,growth inhibition,[1]; at 3.7 µM,-2%
same,growth inhibition,[1]; at 11.0 µM,-2%
same,growth inhibition,[1]; at 33.0 µM,82% (active)
same,growth inhibition,[1]; at 100.0 µM,99% (active)
same,growth inhibition,[2]; at 1.2 µM,-6%
same,growth inhibition,[2]; at 3.7 µM,-5%
same,growth inhibition,[2]; at 11.0 µM,-7%
same,growth inhibition,[2]; at 33.0 µM,57%
same,growth inhibition,[2]; at 100.0 µM,99% (active)
same,growth inhibition,[3]; at 1.2 µM,0%
same,growth inhibition,[3]; at 3.7 µM,2%
same,growth inhibition,[3]; at 11.0 µM,7%
same,growth inhibition,[3]; at 33.0 µM,87% (active)
same,growth inhibition,[3]; at 100.0 µM,99% (active)
same,growth inhibition,[4]; [17],-9%
same,growth inhibition,[4]; [18],69%
same,growth inhibition,[4]; at 50.0 µM,97.5% (active)
same,growth inhibition,[5]; at 1.2 µM,4%
same,growth inhibition,[5]; at 3.7 µM,5%
same,growth inhibition,[5]; at 11.0 µM,1%
same,growth inhibition,[5]; at 33.0 µM,27%
same,growth inhibition,[5]; at 100.0 µM,98% (active)
CC(=O)/C=C/c1cccc([N+](=O)[O-])c1,growth inhibition,[6]; at 1.2 µM,2%
same,growth inhibition,[6]; at 3.7 µM,4%
same,growth inhibition,[6]; at 11.0 µM,9%
same,growth inhibition,[6]; at 33.0 µM,29%
same,growth inhibition,[6]; at 100.0 µM,86% (active)
same,growth inhibition,[7]; at 1.2 µM,1%
same,growth inhibition,[7]; at 3.7 µM,4%
same,growth inhibition,[7]; at 11.0 µM,8%
same,growth inhibition,[7]; at 33.0 µM,16%
same,growth inhibition,[7]; at 100.0 µM,68%
same,growth inhibition,[8]; at 1.2 µM,3%
same,growth inhibition,[8]; at 3.7 µM,7%
same,growth inhibition,[8]; at 11.0 µM,29%
same,growth inhibition,[8]; at 33.0 µM,81% (active)
same,growth inhibition,[8]; at 100.0 µM,98% (active)
same,growth inhibition,[9]; at 1.2 µM,1%
same,growth inhibition,[9]; at 3.7 µM,2%
same,growth inhibition,[9]; at 11.0 µM,7%
same,growth inhibition,[9]; at 33.0 µM,48%
same,growth inhibition,[9]; at 100.0 µM,94% (active)
same,growth inhibition,[10]; at 1.2 µM,0%
same,growth inhibition,[10]; at 3.7 µM,3%
same,growth inhibition,[10]; [17],-4%
same,growth inhibition,[10]; at 11.0 µM,8%
same,growth inhibition,[10]; at 33.0 µM,20%
same,growth inhibition,[10]; [18],84% (active)
same,growth inhibition,[10]; at 50.0 µM,82% (active)
same,growth inhibition,[10]; at 100.0 µM,89% (active)
same,growth inhibition,[11]; at 1.2 µM,0%
same,growth inhibition,[11]; at 3.7 µM,2%
same,growth inhibition,[11]; [17],2%
same,growth inhibition,[11]; at 11.0 µM,3%
same,growth inhibition,[11]; at 33.0 µM,29%
same,growth inhibition,[11]; [18],56%
same,growth inhibition,[11]; at 50.0 µM,51%
same,growth inhibition,[11]; at 100.0 µM,95% (active)
same,growth inhibition,[12]; at 1.2 µM,-2%
same,growth inhibition,[12]; at 3.7 µM,0%
same,growth inhibition,[12]; at 11.0 µM,7%
same,growth inhibition,[12]; at 33.0 µM,21%
same,growth inhibition,[12]; at 100.0 µM,91% (active)
same,growth inhibition,[13]; [17],-3%
same,growth inhibition,[13]; [18],85% (active)
same,growth inhibition,[13]; at 50.0 µM,48%
same,growth inhibition,[14]; at 1.2 µM,-2%
same,growth inhibition,[14]; at 3.7 µM,-2%
same,growth inhibition,[14]; at 11.0 µM,1%
same,growth inhibition,[14]; at 33.0 µM,6%
same,growth inhibition,[14]; at 100.0 µM,44%
same,growth inhibition,[15]; [17],5%
same,growth inhibition,[15]; [18],4%
same,growth inhibition,[15]; at 50.0 µM,6.15%
same,growth inhibition,[16]; at 1.2 µM,-4%
same,growth inhibition,[16]; at 3.7 µM,-5%
same,growth inhibition,[16]; [17],31%
same,growth inhibition,[16]; at 11.0 µM,-2%
same,growth inhibition,[16]; at 33.0 µM,28%
same,growth inhibition,[16]; [18],89% (active)
same,growth inhibition,[16]; at 50.0 µM,72.4% (active)
same,growth inhibition,[16]; at 100.0 µM,91% (active)
same,growth inhibition,[1]; at 1.2 µM,1%
same,growth inhibition,[1]; at 3.7 µM,4%
same,growth inhibition,[1]; at 11.0 µM,10%
same,growth inhibition,[1]; at 33.0 µM,28%
same,growth inhibition,[1]; at 100.0 µM,88% (active)
same,growth inhibition,[2]; at 1.2 µM,2%
same,growth inhibition,[2]; at 3.7 µM,1%
same,growth inhibition,[2]; at 11.0 µM,10%
same,growth inhibition,[2]; at 33.0 µM,32%
same,growth inhibition,[2]; at 100.0 µM,95% (active)
same,growth inhibition,[3]; at 1.2 µM,1%
same,growth inhibition,[3]; at 3.7 µM,7%
same,growth inhibition,[3]; at 11.0 µM,15%
same,growth inhibition,[3]; at 33.0 µM,50%
same,growth inhibition,[3]; at 100.0 µM,95% (active)
same,growth inhibition,[4]; [17],12%
same,growth inhibition,[4]; [18],94% (active)
same,growth inhibition,[4]; at 50.0 µM,81.7% (active)
same,growth inhibition,[5]; at 1.2 µM,1%
same,growth inhibition,[5]; at 3.7 µM,2%
same,growth inhibition,[5]; at 11.0 µM,21%
same,growth inhibition,[5]; at 33.0 µM,22%
same,growth inhibition,[5]; at 100.0 µM,77% (active)
